Hits are enriched below; roughly 19% of the tested compounds scored in any of these assays.
TDP1 cell CPT: qHTS for Inhibitors of human tyrosyl-DNA phosphodiesterase 1 (TDP1): qHTS in cells in presence of CPT. chicken DT40 Tdp1-/-;hTDP1 cells + 20 nM CPT, ATP luminescence, 48 h. Potency, µM (doses to about 46.2 µM), for inactives: at the highest dose activity change, negative = growth inhibition, actives largely listed as inhibitors. 420,000 tested, 12% active; further: potency means the concentration at half of the fitted maximal effect; nearly all actives have a fitted effect of over 55% in size
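Chicken DT40 Tdp1-/- cells complemented with human TDP1, 400 cells/well, exposed to compounds plus 20 nM camptothecin for at least 48 h at 37 C; viability read as ATP content by CellTiter-Glo luminescence.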
HT1080-NT tox: qHTS for induction of synthetic lethality in tumor cells producing 2HG: qHTS for the HT-1080-NT fibrosarcoma cell line; Potency, µM (doses to about 46.1 µM), for inactives: at the highest dose activity, negative = less viability, usual class: cytotoxic; AID 686970, 2013; 360,000 tested, 1.6% active; HT-1080-NT fibrosarcoma viability, CellTiter-Glo ATP luminescence, 48 h;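 further: NT is the 2HG producing partner of a matched IDH1 knockdown line; potency means the concentration at half of the fitted maximal effect; 0% = DMSO-treated cells and -100% = media-only wells without cells; nearly all actives have a fitted effect of over 55% in size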
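Viability of the 2HG-overproducing fibrosarcoma line after 48 hours of compound exposure at 37 degrees C was determined by luminescence with CellTiter-Glo, and concentration-effect curves were then fitted and categorized.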
TDP1 cell noCPT: qHTS for Inhibitors of human tyrosyl-DNA phosphodiesterase 1 (TDP1): qHTS in cells in absence of CPT | DT40 Tdp1-/- hTDP1 cells, no CPT, ATP luminescence, 48 h | Potency, µM (doses to about 46.2 µM), for inactives: at the top dose activity change, negative = growth inhibition, actives largely listed as inhibitors | 420,000 tested, 15% active; further: potency means the concentration at half of the fitted maximal effect; nearly all actives have a fitted effect of over 55% in size
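Growth kinetics read by CellTiter-Glo luminescence after ≥48 hr at 37 °C. Cells: DT40 Tdp1-/- stably carrying human TDP1, 400 per well, compound exposure in the absence of CPT (DMSO vehicle).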
IL-1B inflam inh: qHTS for Inhibitors of Inflammasome Signaling: IL-1-beta AlphaLISA Primary Screen; THP-1 LPS/ATP IL-1B secretion, AlphaLISA, 16 h; stronger effect = lower value; activity change, % at 57.5 µM; 360,000 tested, 4.7% active; in the data active means activity change below about -50%; inconclusive means mostly about -30% to -49%
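Secreted IL-1B measured by AlphaLISA bead assay after 16 h compound exposure of THP-1 cells; compounds (final up to 57.5 uM) added 1 h before LPS (250 ng/mL) and ATP (1.25 mM) stimulation; lower signal means less secretion.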
HT1080 IDH1KD tx: qHTS for induction of synthetic lethality in tumor cells producing 2HG: qHTS for the HT-1080-IDH1KD cell line; HT-1080 IDH1 knockdown viability, ATP luminescence, 48 h; Potency, µM (titrated, usually from 46.1 µM), for inactives: top-dose activity, negative = toxicity, hits mostly cytotoxic; 360,000 tested, 2% active;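 further: potency means the concentration at half of the fitted maximal effect; 0% = DMSO wells and -100% = cell-free medium wells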
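Cytotoxicity counter-line: IDH1KD HT-1080, 48 h, CellTiter-Glo. Curves classed by r2, magnitude and activity.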
An asterisk follows results filed as active; ? = inconclusive; / = no result given. Unless noted, the call rests on the fitted dose curve; in most records, active means well fitted curve in the direction sought with a large enough effect; inconclusive means small, poorly fitted or top-dose-only effect, or another doubt; inactive means no such curve, though single readings can be large; an effect the other way counts as inactive or inconclusive. Unless noted, on the % scale 0 is the no-effect control and ±100 the full control effect.

SMILES | TDP1 cell CPT | HT1080-NT tox | TDP1 cell noCPT | IL-1B inflam inh | HT1080 IDH1KD tx
CCN(C(=O)COC(=O)c1ccccc1Cc1ccccc1)c1c(N)n(Cc2ccccc2)c(=O)[nH]c1=O | ? | -5.5% | ? | -5.4 | -3.7%
Cc1nc2c(ncn2-c2ccccc2)c(=O)n1NC(=O)CN1CCCCC1 | 1.1% | -5.6% | -1.5% | 36.0 | -6.4%
CCCCNC(=O)c1cn(-c2ccc(OCC)cc2)c(=O)c2cc(OC)c(OC)cc12 | ? | 0.2% | ? | 31.7 | 6.7%
O=C(NNC(=O)c1ccc(NC(=O)c2ccccc2)cc1)c1ccccc1 | -23.5% | ? | ? | 8.7 | ?
CCn1c2ccccc2c2cc(NC(=O)COc3ccc(OC)cc3)ccc21 | ? | ? | ? | -29.6 | 11.9%
COc1cc(NC(=O)CN(c2cc(C)cc(C)c2)S(=O)(=O)c2c(C)noc2C)cc(OC)c1 | 18.4µM* | 0.0% | ? | -4.6 | -4.6%
COC(=O)c1ccccc1NC(=O)CN1CCN(C23CC4CC(CC(C4)C2)C3)CC1 | 29.1µM* | 2.9% | ? | 7.2 | -2.4%
COc1ccc(/C=C/c2ccccn2)cc1 | ? | / | -102.7% | / | /
COc1cccc(C(=O)OCC(=O)Nc2ccc(N3CCOCC3)cc2)c1 | 1.1% | -1.1% | -10.2% | 10.7 | 4.3%
CCC1CN(C(=O)N2CCC(C(=O)NCCc3cc(OC)ccc3OC)CC2)c2ccccc2O1 (centres undefined) | 16.4µM* | / | 20.6µM* | / | /
Cc1ccc(S(=O)(=O)N(C)C)cc1NC(=O)c1cc(-c2ccncc2)nc2ccccc12 | ? | -2.4% | 4.11µM* | -10.4 | -1.8%
Nc1ncnc(Sc2ccc(Cl)cc2)c1[N+](=O)[O-] | 4.61µM* | -2.6% | 5.8µM* | ? | -14.2%
Cc1cc2c(cc1S(=O)(=O)CCC(=O)Nc1cccc(C(F)(F)F)c1)OCC(=O)N2 | -5.6% | 9.2% | 15.6% | 33.6 | 4.1%
Cc1ccc(NC(=O)CN2C(=O)NC3(CCCCC3C)C2=O)cc1S(=O)(=O)N1CCOCC1 (centres undefined) | ? | -0.2% | 23.1µM* | -6.9 | -2.2%
Cc1ccc(C)c(OCC(=O)Nc2ccccc2N2CCCC2)c1 | ? | 10.7% | ? | -29.8 | -1.6%
Cc1cc(C)cc(N(CC(=O)NCc2ccco2)S(=O)(=O)c2c(C)noc2C)c1 | -27.3% | 11.2% | -24.3% | -11.8 | 3.3%
COc1ccc(CNS(=O)(=O)c2ccc3c(c2)CCN3C(=O)C2CCC2)cc1 | ? | 4.6% | ? | 14.6 | -0.2%
Cc1cccc(S(=O)(=O)N2CCC(CO)(Cc3ccccc3)CC2)c1 | 2.2% | -0.2% | ? | 5.0 | -2.6%
CCCCCCC(=O)Nc1cc2nc3c(nc2cc1C)c(=O)n(C)c(=O)n3C | 4.6% | / | 9.9% | / | /
CCN(CC)S(=O)(=O)c1ccc(Cl)c(C(=O)Nc2cc(C)nn2-c2ccccc2)c1 | 18.4µM* | -4.1% | ? | -18.4 | -11.2%
Cc1ccc(-c2csc3ncnc(NCCN4CCOCC4)c23)cc1 | ? | -27.7% | 23.1µM* | -65.0* | -20.5%
O=C(Nc1sc2c(c1C(=O)NCCCO)CCCC2)c1ccccc1 | -26.7% | -4.8% | -25.3% | -69.0* | -13.2%
NS(=O)(=O)c1ccc(CCNc2nc3c(-c4cccc(F)c4)nnn3c3ccccc23)cc1 | ? | -2.9% | 11.6µM* | 26.6 | -4.8%
Cc1ccc(S(=O)(=O)N2C[C@@H](C)[C@]3(C2)[C@H](O)[C@H](OC(=O)Nc2c(C)noc2C)C[C@H]2C(=O)N(c4ccccc4)C(=O)[C@H]23)cc1 | 6.1% | 2.4% | -21.4% | 10.3 | -1.5%
CN1CCN(C(=O)c2ccccc2NS(=O)(=O)c2ccc(F)cc2)CC1 | -20.9% | -1.3% | 11.8% | -12.7 | -5.6%
SMILES | TDP1 cell CPT | HT1080-NT tox | TDP1 cell noCPT | IL-1B inflam inh | HT1080 IDH1KD tx
CCN1CCN(c2ncnc3c2cnn3-c2cccc(C)c2)CC1 | 23.1µM* | / | ? | / | /
O=C1c2ccccc2NC(c2ccc([N+](=O)[O-])cc2)N1O (centres undefined) | 20.6µM* | -7.8% | 18.4µM* | 19.8 | -24.8%
O=C(NCc1ccccc1)c1ccc(CSc2nc3cccnc3n2Cc2ccccc2F)cc1 | ? | / | 18.4µM* | / | /
Cc1cccc(NC(=O)c2cc(-c3ccc4c(c3)OCCO4)on2)c1 | 23.1µM* | / | ? | / | /
Cc1ccc(CN2CCC(C3(c4ccccn4)NC(=O)N(CC4CCCO4)C3=O)CC2)cc1C (centres undefined) | 8.8% | / | -17.3% | / | /
CCC(=O)Nc1ccc(/C=C(\C(C)=O)C(=O)c2ccccc2)cc1 | ? | 18.4µM* | 23.1µM* | -98.3* | 16.4µM*
C=CCNc1nc(-c2cc3ccccc3o2)cs1 | -19.5% | 4.2% | -18.0% | -95.1* | 1.8%
Clc1ccc(CSc2ccc(-c3cccs3)nn2)cc1 | -0.5% | / | -1.4% | / | /
CCN(CC)S(=O)(=O)c1ccc2[nH]c(=O)cc(C(=O)NCc3ccccc3)c2c1 | -22.3% | 1.6% | -0.4% | 2.7 | 5.2%
CCOC(=O)N1CCN(C(=O)c2ccccc2NC(C)=O)CC1 | 20.0% | 17.0% | 12.6% | 9.7 | 16.3%
Cc1ccc(Nc2c([N+](=O)[O-])ccc3nonc23)c(C)c1 | 21.7% | 7.5% | 0.3% | 3.3 | 2.8%
COc1ccc(-c2cc(=O)n(CCC#N)[nH]2)cc1 | ? | -10.1% | 23.1µM* | 6.3 | -13.0%
Nc1ccc2c(c1)ncn2CCCn1cnc2cc(N)ccc21 | 20.6µM* | -5.9% | ? | -2.7 | -33.2%
Cn1c(NC(=O)c2cc(Cl)ccc2Cl)cc(=O)n(C)c1=O | 3.5% | 3.0% | 0.8% | 6.1 | 2.1%
CN(C)c1nc(=NCc2cccs2)ss1 | 0.0259µM* | 8.8% | 0.0291µM* | -60.4* | ?
Cc1ccc(-c2n[nH]c3c2CCC3)cc1 | -11.2% | -2.0% | 5.4% | -8.0 | -0.3%
Cc1cccc(C)c1NC(=O)CSc1nnc(-c2cnccn2)n1C | 4.4% | 0.3% | 8.3% | -0.3 | 2.1%

Assay outcomes (PubChem BioAssay)
